Data reported in ChEMBL document CHEMBL4513216, “Probing the Open Global Health Chemical Diversity Library for Multistage-Active Starting Points for Next-Generation Antimalarials” (ACS Infect Dis, 2020).
Screen size: about 68,000 compounds; about 2,700 (4%) showed an effect of 50% or more. This excerpt belongs to a sample that is enriched for strong results.

What follows are molecules tested on Plasmodium berghei (assay: Screen against P. berghei liver stage (PbLuc), transformed with Luciferase, at 2uM). Details: tested at 2 uM.
Format: functional, HepG2

SMILES | INHIBITION [%]
CCCS(=O)(=O)NCC1OCCc2cn(CC3CCOCC3)nc21 (stereo not given) | 12.95
Cc1cccc(N2CCC3(CCCN3Cc3cnn(C)c3C)CC2)n1 | 11.33
O[C@H]1CCN(CC2CC2)[C@H]1Cc1ccncc1 | 55.7
Cn1c(CO)cnc1SC1CCCN(c2ccccc2F)C1=O (stereo not given) | 15.82
Cc1cccc2cc(C(=O)N3CCC(F)(F)CC3)n(C)c12 | 28.1
O=C1OCCN1CCNC(=O)C1(N2CCCCC2)Cc2ccccc2C1 | 51.96
CC(=O)N1CCN(Cc2ccncc2)CC2(CC(=O)N(C)C2)C1 (stereo not given) | 3.49
O=C([C@H]1C[C@H]2OCC[C@H]2N(CCc2ccccc2)C1)N1CCCCO1 | -10.8
COc1ccc(-c2nccnc2C2CCN(C(C)=O)CC2)cc1 | -30.31
CC(O)CN1CCC(CNCc2ccc(C(N)=O)cc2)CC1 (stereo not given) | -63.41
C=c1occc1=C1NC(c2cccc(CN3CCOCC3)c2)=NO1 | 1.42
CN1CCC2(CCCN(C(=O)c3cncn3C)C2)CC1 | 13.26
O=C(CSC1CCCC1)N1CCN(c2ccc(-n3cncn3)nn2)CC1 | 15.96
CC(C)n1nc(Cn2cccc2)c2c1CN(Cc1ccoc1)C2 | 51.4
Cc1cc(N2CCOC(C(F)(F)F)C2)nc(-c2ccccc2O)n1 (stereo not given) | -43.28
COC(=O)COc1nc(CC(C)C)c2c(c1C#N)CCCC2 | 26.06
CCN(CC)C(CNCc1ccc(C)o1)c1ccco1 (stereo not given) | 15.89
CCC(=O)N1CCN(c2nc(C)nc3c(C)nn(C)c23)CC1 | 13.72
Cc1ccc(CN2CCOC3(CCN(C(=O)C4CC=CC4)CC3)C2)cc1 | -41.1
Clc1cccc(C[C@@H]2NCCC[C@@H]2Nc2ccccc2)c1 | 33.95
O=C(Cc1ccsc1)N1C[C@@H]2OCCN(c3cnccn3)[C@@H]2C1 | 21.42
O=S(=O)(NC1CCC12CCN(CC1CCOCC1)CC2)c1ccccc1 (stereo not given) | 51.36

SMILES | INHIBITION [%]
Cc1nc(=O)c(CC(=O)N2C[C@H]3CC[C@@H](C2)N(CC2CCC2)C3)c[nH]1 | 68.39
CN1CCS(=O)(=O)[C@@H]2CCN(C(=O)CC(C)(C)C)CC[C@@H]21 | 50.17
Cc1cc(C)cc(NC(=O)Nc2c(O)c3ccccc3oc2=O)c1 | 19.49
O=C1CCCC2=Nc3nonc3NC(c3ccc(Cl)cc3Cl)C12 (stereo not given) | -53.9
COc1ccnc(N2CCN(Cc3ncc(-c4ccccc4)o3)CC2)n1 | -41.69
CC(C)Nc1ncc(-c2csc(NC(=O)C[C@H]3COCCN3)n2)cn1 | 22.1
CC(C)NC(=O)N1CCN(CC2CC2)CC2(CNC(=O)C2)C1 (stereo not given) | 13.38
Cc1cnc(NCc2ccncc2)nc1-c1cnn(C)c1 | 72.34
N#CCCN(CCC#N)C(=O)c1ccc(OCC2CC2)cc1 | 5.98
Cc1cc(N2CCN(Cc3ccccc3)CC(O)C2)cc(C)n1 (stereo not given) | 74.94
C[C@@H](NCc1cccc(Cl)c1)c1onc(-c2ccc(F)cc2)c1C(=O)O | 37.54
CN1CCOC[C@H]1c1nc(-c2ccc(F)cc2F)c[nH]1 | 3.55
Nc1cc2c(nn1)CCN(C(=O)C1CCc3ccccc31)C2 (stereo not given) | 16.89
CCc1n[nH]c(C2CN(CC(=O)NCCc3ccsc3)CCO2)n1 (stereo not given) | 12.46
NC(CC1CCCC1)c1ccccc1 (stereo not given) | 10.24
O=C(CC1CCCC1)N1CCC(c2nnc(-c3ccccn3)o2)CC1 | 9.09
CC(C)[C@@H]1CN(C(=O)CN(C)Cc2ccccc2)C[C@H]1C(=O)O | 35.46
CSCCC(=O)N1CCN(CC(O)C(C)(C)C)CC1 (stereo not given) | 32.1
CC(C)CN1CCc2[nH]cnc2C12CCN(C(=O)c1ccnn1C)CC2 | 29.19
Cc1ccc(C(=O)N2CC(C(N)=O)O[C@H](C)C2)c(F)c1 (stereo not given in full) | -41.96
CCNC(=O)[C@@H]1C[C@H](N)CN1C(=O)c1c[nH]c2ccccc12 | 22.16
CCc1nnc2n1CCN(C(=O)c1cc3ccc(F)cc3nc1C)C2 | 54.85

SMILES | INHIBITION [%]
O=C(Nc1cccnc1)[C@@H]1C[C@H]2OCC[C@H]2N(Cc2ccsc2)C1 | -83.74
Cc1ccccc1CNc1ccccc1OCC(=O)N1CCOCC1 | -64.94
CC(C)Cc1nc(CCn2cncn2)n(-c2ccc3c(c2)OCCO3)n1 | 61.14
CCCC(=O)N1CCC(O)(Cn2c(CC)nc3ccccc3c2=O)CC1 | -64.2
CCC(C)Oc1cc(C(=O)Nc2nccs2)ccn1 (stereo not given) | 41.05
CN(C)CCN1C[C@@H]2CN(S(=O)(=O)c3ccccc3)C[C@@H]2C1=O | 19.16
COc1cccc(CNc2c(C)cnc3c2c(=O)n(C)c(=O)n3C)c1 | -9.49
CC(Cc1c(F)cccc1F)NC(=O)CN(CC(N)=O)C(C)C (stereo not given) | 58.53
CC(C)NC(=O)[C@@]12CCO[C@@H]1CCN(Cc1ccc3c(c1)OCO3)C2 | 50.85
CCn1cc(NC(=O)C2CCN(Cc3noc(C(C)C)n3)CC2)cn1 | -8.7
Cc1ccc(CC(=O)N2CCCC(n3ccnc3C(C)C)C2)cn1 (stereo not given) | 28.65
CC(C)CNC(=O)c1cccc(CN2CCc3c(ncn3C)C2)c1 | 21.43
CN(C)CCNC(=O)[C@H]1C[C@H]2CN(C(=O)NC3CCCC3)C[C@@H]1O2 | 43.87
Cc1ccc(C2(O)CCN(C(=O)CCn3ccc(=O)[nH]c3=O)CC2)nc1 | -3.56
CCc1nc(NC2CCCN(C(=O)c3cccs3)C2)c2cnn(C)c2n1 (stereo not given) | -33.35
Cc1occc1C(=O)N1CCc2ncnc(-c3cnn(C)c3)c2CC1 | 23.27
CCNC(=O)N1CCc2ccc(NC(=O)NCCOCC)cc21 | 10.1
CN(C)CCn1ccnc1C1CCCN(c2nccc3ccccc23)C1 (stereo not given) | 49.94
CN(C)c1nccc(N(C)Cc2ncnn2C)n1 | 65.42
O=C(c1n[nH]c(=O)c2ccccc12)N1CCC(O)(CN2CCOCC2)C1 (stereo not given) | -28.4
CN(C)C(=O)N1CCC2(CCCN(Cc3cnn(C)c3)C2)C1 (stereo not given) | 40.67
